Results as given in PubChem BioAssay AID1159580 (chemical genetic matrix, 2015).
The whole screen tested about 5,500 compounds, of which about 2,000 (36%) were called active. Roughly 18% stayed inconclusive and do not appear here. Cut-off read from the data, not from the text of the source: active = normalized growth mostly below about 0.91 (no sharp cut-off); inconclusive = no clear call, values can overlap the other calls; inactive = mostly above about 0.92. This is one part of the list.

Assay: chemical genetic growth profiling, strain panel (AID 1159580);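 note: tested at 20 µM; growth read once vehicle control cultures reached saturation at 30 °C; 1 = growth at the plate median or of vehicle wells; lower values mean less growth of the strain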
Conditions: growth OD

Measured: normalized growth

Nc1ncnc2c1ncn2[C@@H]1O[C@H](CO)[C@@H](O)[C@H]1O
inactive: S. cerevisiae deletion strains, locus YJR066W, strain TOR1, stronger effect = lower value 0.966 | S. cerevisiae deletion strains, locus YJR075W, strain HOC1, stronger effect = lower value 0.99 | S. cerevisiae deletion strains, locus YKL009W, strain mrt4, stronger effect = lower value 0.961 | S. cerevisiae deletion strains, locus YKL068W, stronger effect = lower value 0.983 | S. cerevisiae deletion strains, locus YKL085W, strain MDH1 (second series), stronger effect = lower value 0.965 | S. cerevisiae deletion strains, locus YKL085W, strain MDH1, stronger effect = lower value 0.965 | S. cerevisiae deletion strains, locus YKL160W, strain elf1, stronger effect = lower value 0.955 | S. cerevisiae deletion strains, locus YKR001C, strain vps1, stronger effect = lower value 0.997 | S. cerevisiae deletion strains, locus YKR026C, strain gcn3, stronger effect = lower value 0.987 | S. cerevisiae deletion strains, locus YKR091W, strain srl3, stronger effect = lower value 0.994 | S. cerevisiae deletion strains, locus YLL001W, strain dnm1, stronger effect = lower value 0.922 | S. cerevisiae deletion strains, locus YLL026W, stronger effect = lower value 0.99 | S. cerevisiae deletion strains, locus YLL041C, strain sdh2, stronger effect = lower value 0.99 | S. cerevisiae deletion strains, locus YLR027C, strain aat2, stronger effect = lower value 0.994 | S. cerevisiae deletion strains, locus YLR039C, strain RIC1, stronger effect = lower value 0.95 | S. cerevisiae deletion strains, locus YLR058C, strain SHM2, stronger effect = lower value 0.971 | S. cerevisiae deletion strains, locus YLR102C, strain apc9, stronger effect = lower value 0.978 | S. cerevisiae deletion strains, locus YLR113W, strain HOG1, stronger effect = lower value 1.01 | S. cerevisiae deletion strains, locus YLR221C, strain rsa3, stronger effect = lower value 0.95 | S. cerevisiae deletion strains, locus YLR258W, strain gsy2, stronger effect = lower value 0.975 | S. cerevisiae deletion strains, locus YLR262C, strain YPT6 (second series), stronger effect = lower value 0.974 | S. cerevisiae deletion strains, locus YLR262C, strain YPT6, stronger effect = lower value 0.913 | S. cerevisiae deletion strains, locus YLR268W, strain sec22, stronger effect = lower value 1 | S. cerevisiae deletion strains, locus YLR320W, strain mms22, stronger effect = lower value 0.939 | S. cerevisiae deletion strains, locus YLR330W, strain CHS5, stronger effect = lower value 0.993 | S. cerevisiae deletion strains, locus YLR342W, strain FKS1 (second series), stronger effect = lower value 1.03 | S. cerevisiae deletion strains, locus YLR342W, strain FKS1, stronger effect = lower value 0.993 | S. cerevisiae deletion strains, locus YLR357W, strain rsc2, stronger effect = lower value 0.983 | S. cerevisiae deletion strains, locus YLR370C, strain arc18, stronger effect = lower value 0.967 | S. cerevisiae deletion strains, locus YLR371W, strain rom2, stronger effect = lower value 0.978 | S. cerevisiae deletion strains, locus YLR384C, strain iki3, stronger effect = lower value 0.982 | S. cerevisiae deletion strains, locus YLR418C, strain cdc73, stronger effect = lower value 0.945 | S. cerevisiae deletion strains, locus YML016C, strain PPZ1, stronger effect = lower value 0.987 | S. cerevisiae deletion strains, locus YML032C, strain rad52, stronger effect = lower value 0.949 | S. cerevisiae deletion strains, locus YML120C, strain ndi1, stronger effect = lower value 0.952 | S. cerevisiae deletion strains, locus YML124C, strain tub3, stronger effect = lower value 0.988 | S. cerevisiae deletion strains, locus YMR058W, strain fet3, stronger effect = lower value 0.995 | S. cerevisiae deletion strains, locus YMR078C, strain ctf18, stronger effect = lower value 0.972 | S. cerevisiae deletion strains, locus YMR125W, strain sto1, stronger effect = lower value 0.982 | S. cerevisiae deletion strains, locus YMR129W, stronger effect = lower value 0.995 | S. cerevisiae deletion strains, locus YMR205C, strain PFK2, stronger effect = lower value 0.944 | S. cerevisiae deletion strains, locus YMR223W, strain ubp8, stronger effect = lower value 0.956 | S. cerevisiae deletion strains, locus YMR231W, strain pep5, stronger effect = lower value 0.992 | S. cerevisiae deletion strains, locus YMR263W, strain SAP30, stronger effect = lower value 0.982 | S. cerevisiae deletion strains, locus YMR307W, strain GAS1, stronger effect = lower value 0.98 | S. cerevisiae deletion strains, locus YNL067W, strain RPL9B, stronger effect = lower value 0.967 | S. cerevisiae deletion strains, locus YNL071W, strain lat1, stronger effect = lower value 1 | S. cerevisiae deletion strains, locus YNL153C, strain GIM3, stronger effect = lower value 0.98 | S. cerevisiae deletion strains, locus YNL183C, strain NPR1, stronger effect = lower value 0.975 | S. cerevisiae deletion strains, locus YNL209W, strain ssb2, stronger effect = lower value 0.988 | S. cerevisiae deletion strains, locus YNL233W, strain BNI4, stronger effect = lower value 0.991 | S. cerevisiae deletion strains, locus YNL248C, strain rpa49, stronger effect = lower value 1.01 | S. cerevisiae deletion strains, locus YNL250W, strain rad50, stronger effect = lower value 0.978 | S. cerevisiae deletion strains, locus YNL271C, strain bni1, stronger effect = lower value 0.979 | S. cerevisiae deletion strains, locus YNL298W, strain CLA4, stronger effect = lower value 0.963 | S. cerevisiae deletion strains, locus YNL307C, strain MCK1, stronger effect = lower value 0.978 | S. cerevisiae deletion strains, locus YNL322C, strain KRE1 (second series), stronger effect = lower value 0.978 | S. cerevisiae deletion strains, locus YNR049C, strain mso1, stronger effect = lower value 0.982 | S. cerevisiae deletion strains, locus YNR052C, strain pop2, stronger effect = lower value 0.977 | S. cerevisiae deletion strains, locus YOL006C, strain TOP1, stronger effect = lower value 1.02 | S. cerevisiae deletion strains, locus YOL012C, strain htz1 0.737 | S. cerevisiae deletion strains, locus YOL147C, strain pex11, stronger effect = lower value 0.987 | S. cerevisiae deletion strains, locus YOR001W, strain rrp6, stronger effect = lower value 1.02 | S. cerevisiae deletion strains, locus YOR061W, strain CKA2, stronger effect = lower value 0.96 | S. cerevisiae deletion strains, locus YOR069W, strain VPS5, stronger effect = lower value 0.99 | S. cerevisiae deletion strains, locus YOR070C, strain gyp1, stronger effect = lower value 0.987 | S. cerevisiae deletion strains, locus YOR080W, strain dia2, stronger effect = lower value 0.995 | S. cerevisiae deletion strains, locus YOR083W, strain WHI5, stronger effect = lower value 0.96 | S. cerevisiae deletion strains, locus YOR106W, strain vam3, stronger effect = lower value 0.971 | S. cerevisiae deletion strains, locus YOR136W, strain idh2, stronger effect = lower value 0.982 | S. cerevisiae deletion strains, locus YOR144C, strain elg1, stronger effect = lower value 0.978 | S. cerevisiae deletion strains, locus YOR184W, strain ser1, stronger effect = lower value 0.967 | S. cerevisiae deletion strains, locus YOR231W, strain MKK1, stronger effect = lower value 1.03 | S. cerevisiae deletion strains, locus YOR265W, strain rbl2, stronger effect = lower value 0.983 | S. cerevisiae deletion strains, locus YOR270C, strain vph1, stronger effect = lower value 0.966 | S. cerevisiae deletion strains, locus YOR290C, strain snf2, stronger effect = lower value 0.955 | S. cerevisiae deletion strains, locus YOR316C, strain cot1, stronger effect = lower value 0.978 | S. cerevisiae deletion strains, locus YPL051W, strain arl3, stronger effect = lower value 0.988 | S. cerevisiae deletion strains, locus YPL078C, strain atp4, stronger effect = lower value 0.969 | S. cerevisiae deletion strains, locus YPL106C, strain sse1, stronger effect = lower value 0.955 | S. cerevisiae deletion strains, locus YPL240C, strain hsp82, stronger effect = lower value 0.998 | S. cerevisiae deletion strains, locus YPL241C, strain CIN2, stronger effect = lower value 0.99 | S. cerevisiae deletion strains, locus YPL256C, strain CLN2, stronger effect = lower value 0.982 | S. cerevisiae deletion strains, locus YPR119W, strain clb2, stronger effect = lower value 0.984 | S. cerevisiae deletion strains, locus YPR141C, strain kar3, stronger effect = lower value 0.972 | S. cerevisiae deletion strains, locus YPR163C, strain tif3, stronger effect = lower value 0.969 | S. cerevisiae deletion strains, locus YPR167C, strain met16, stronger effect = lower value 0.963 | S. cerevisiae deletion strains, strain wtn01, stronger effect = lower value 1.02 | S. cerevisiae strains, strain wild type, stronger effect = lower value 0.989
